Hits are enriched below; roughly 2.5% of the tested compounds scored in any of these assays.
aSyn 5UTR inh: 5' untranslated region of α-synuclein, MLPCN primary screen | alpha-synuclein 5'UTR reporter, inhibitor activity | inhibition, % (tested at 7.5 µM) | actives 0.82% (n = 300,000) | AID 1813; in the data active = inhibition above about 60%;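 note: H4 neuroglioblastoma cells stably carrying SNCA 5'UTR luciferase fusion; 0% = DMSO wells and 100% = positive control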
Jurkat NFkB inh: lowers PMA/ionomycin-induced NF-kB signal in Jurkat cells. PMA/ionomycin-induced NF-kB luciferase reporter, luminescence. inhibition, % at 4 µM. actives 0.53% (n = 330,000); in the data active = inhibition above about 50%
KLF5 inhibitor: kruppel-like factor 5 inhibition | inhibition, % at 5 µM | actives 0.23% (n = 290,000) | DLD-1 KLF5 promoter-luciferase reporter, luminescence;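 active = inhibition above a per-plate limit of that plate's mean compound inhibition plus 3 SD, cut at about 60% in these data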;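 note: 0% = DMSO wells and 100% = LY294002 at 200 µM; higher means less KLF5 promoter-driven luciferase light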
697 NFkB inh: lowers PMA/ionomycin-induced NF-kB signal in 697 B cells; 697 B-cell NF-kB luciferase reporter, 16 h; inhibition, % at 4 µM; actives 0.33% (n = 330,000); AID 435022; in the data active = inhibition above about 35%
ANO1 block: blocks the mouse calcium-activated chloride channel TMEM16A; normalized B-score (activity score, 25-100; higher = stronger inhibition) at 10 µM; Q8BHY3; AID 588511; HEK293 TMEM16A/YFP iodide influx fluorescence, ionomycin; actives 1.2% (n = 310,000);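 active = ratio plate-corrected score three or more library SD toward inhibition, starting fluorescence score within five deviations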;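 note: score derived from kinetic fluorescence span divided by baseline fluorescence per well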
Target sequence (Q8BHY3 whole entry, looked up): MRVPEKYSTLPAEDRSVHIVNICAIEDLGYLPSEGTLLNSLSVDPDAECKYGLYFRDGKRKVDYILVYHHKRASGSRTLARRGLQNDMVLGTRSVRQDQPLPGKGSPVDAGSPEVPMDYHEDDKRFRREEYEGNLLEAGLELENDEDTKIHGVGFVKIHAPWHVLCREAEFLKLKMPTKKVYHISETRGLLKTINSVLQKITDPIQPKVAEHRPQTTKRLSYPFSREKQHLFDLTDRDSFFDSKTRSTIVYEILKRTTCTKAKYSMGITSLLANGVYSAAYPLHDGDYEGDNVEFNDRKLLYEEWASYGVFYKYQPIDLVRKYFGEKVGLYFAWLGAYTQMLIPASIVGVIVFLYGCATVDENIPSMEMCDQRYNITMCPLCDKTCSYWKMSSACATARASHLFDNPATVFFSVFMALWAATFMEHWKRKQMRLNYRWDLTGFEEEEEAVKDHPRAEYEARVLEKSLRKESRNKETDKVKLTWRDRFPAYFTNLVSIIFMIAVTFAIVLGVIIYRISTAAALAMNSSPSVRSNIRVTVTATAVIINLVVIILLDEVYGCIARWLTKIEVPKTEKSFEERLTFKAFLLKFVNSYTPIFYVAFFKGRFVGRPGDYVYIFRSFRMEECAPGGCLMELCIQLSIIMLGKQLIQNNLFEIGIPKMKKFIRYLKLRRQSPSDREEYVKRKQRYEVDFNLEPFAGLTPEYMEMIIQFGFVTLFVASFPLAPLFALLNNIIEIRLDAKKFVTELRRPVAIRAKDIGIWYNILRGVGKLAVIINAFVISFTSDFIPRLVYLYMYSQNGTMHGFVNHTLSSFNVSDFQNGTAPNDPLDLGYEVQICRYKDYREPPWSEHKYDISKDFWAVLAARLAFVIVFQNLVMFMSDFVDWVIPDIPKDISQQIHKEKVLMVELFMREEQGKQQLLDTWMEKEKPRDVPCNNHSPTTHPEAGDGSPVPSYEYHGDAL
TMEM16A act: activates or potentiates the mouse TMEM16A chloride channel; AID 623877; Q8BHY3; B-score at 10 µM; actives 0.3% (n = 340,000); HEK293 TMEM16A/YFP-H148Q/I152L, iodide quench fluorescence; stronger effect = lower value;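 active = fluorescence-ratio B-score plate-corrected deviation score at least 3 library SD below zero, with starting fluorescence score within 5 deviations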;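 note: channel opened by trigger with iodide after compound preincubation; score built on the fluorescence ratio of max minus min over baseline; more negative score means more quench and so TMEM16A activation or potentiation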
697 NFkB conf: inhibitors of the PMA/ionomycin-induced NF-kB reporter in 697 B cells, retest; shares compounds with 697 NFkB inh; AID 449746; 697 B-cell NF-kB luciferase, 16 h; inhibition, % at 4 µM; actives 35% (n = 2,000); in the data active = inhibition mostly above about 28%, no sharp cut-off; inactive = mostly below about 22%
Numbers without * were called inactive; i = inactive; x = not tested or not shown.

SMILES | aSyn 5UTR inh | Jurkat NFkB inh | KLF5 inhibitor | 697 NFkB inh | ANO1 block | TMEM16A act | 697 NFkB conf
Cc1nc2cc(-c3ccccc3)nn2c(C)c1CCC(=O)NC(C)c1ccc2c(c1)OCCO2 (configuration not stated) | 52 | 2 | -1 | 35* | i | i | 23
Cc1ccc(NC(=O)O/N=C/c2c(C)nn(C(C)(C)C)c2C)cc1Cl | 77* | 14 | 26 | 63* | i | i | 78*
O=S(=O)(c1ccc2oc(=S)[nH]c2c1)N1CCCCC1 | 1 | 7 | -1 | 8 | i | i | x
O=C(NCCCN1CCOCC1)C(=O)N/N=C/c1cccc2ccccc12 | 39 | -7 | -24 | 40* | i | i | 38*
COc1ccc(/C=C2\SC(=S)N(CCC(=O)Nc3cccc(O)c3)C2=O)cc1 | -6 | 0 | -39 | 47* | x | i | 54*
C=CCOc1ccc(/C=C/C(=O)OCC(=O)N2CCC(c3ccccc3)=N2)cc1 | x | 4 | x | -1 | x | i | x
O=C(CSCc1ccc(Br)cc1)Nc1ccccc1C(=O)N1CCOCC1 | 3 | 7 | -29 | 7 | i | i | x
O=C(NCC(c1ccc(F)cc1)N1CCOCC1)c1nn(-c2ccccc2)c(=O)c2ccccc12 (configuration not stated) | x | -2 | x | -6 | x | i | x
Cc1ccc(-c2sc(-c3ccccc3)nc2CC(=O)Nc2ccccc2F)cc1 | 35 | 12 | -10 | -6 | i | i | x
N#CCC(=O)Nc1ccc(C(=O)NCCc2c[nH]c3ccccc23)cc1 | -16 | -3 | -7 | -3 | i | i | x
CC1C(=O)C(C)(C)C(=O)OC1c1ccccc1 (configuration not stated) | 3 | 8 | 13 | 0 | i | i | x
O=S(=O)(NCc1c(Cl)cccc1Oc1ccccc1)c1ccccc1 | -9 | -3 | -19 | -14 | i | i | x
CCOC(=O)N1CCN(C(=O)Nc2ccc3nc(C)c(C)nc3c2)CC1 | 9 | -4 | -12 | 37* | i | i | 8
COCCCN(CC(=O)Nc1ccc(F)cc1)S(=O)(=O)c1cccs1 | x | 3 | x | 2 | x | i | x
Cc1ccc(-c2nnc(N3CCOCC3)c3ccccc23)cc1S(N)(=O)=O | 22 | -6 | x | -4 | i | i | x
CCc1cc(=O)oc2cc(C)c(CN3CCCC3)c(O)c12 | 3 | -10 | -19 | 5 | i | i | x
COC(=O)c1cc(NC(=O)Nc2cc(OC)ccc2OC)cc(C(=O)OC)c1 | 12 | 7 | -37 | 39* | i | i | 34*
Cc1c(CCO)c(=O)oc2n[nH]c(-c3ccccc3)c12 | 13 | 5 | -26 | 35* | i | i | 24*
N#Cc1sc(=O)[nH]c1Cl | 4 | 17 | x | 42* | i | i | 13
O=C(c1cccs1)N1CCCC(c2nc3c(nnn3Cc3c(Cl)cccc3Cl)c(=O)[nH]2)C1 (configuration not stated) | 7 | -3 | -17 | -25 | i | i | x
Cc1cc(/C=C2\SC(=O)N(C)C2=O)c(C)n1-c1ccc(O)cc1 | -11 | -93 | -93 | -272 | i | i | -102
Oc1ccc(N=Nc2ccc3ccccc3c2)cc1 | -73 | -122 | -126 | -400 | i | i | -318
O=C(CN1C(=O)NC2(CCCCCC2)C1=O)c1ccc2c(c1)OCCO2 | -154 | -110 | -152 | -266 | i | i | -132
COc1ccc(CC(=O)Nc2cccc(-c3ccc4nnc(C)n4n3)c2)cc1 | -4 | 20 | -40 | 35 | i | i | 29*
CC(NC(=O)c1ccc(CS(C)(=O)=O)cc1)c1cccc2ccccc12 (configuration not stated) | 5 | 9 | 2 | 13 | i | i | x
SMILES | aSyn 5UTR inh | Jurkat NFkB inh | KLF5 inhibitor | 697 NFkB inh | ANO1 block | TMEM16A act | 697 NFkB conf
CC(C)Cn1c([N+](=O)[O-])nc2c1c(=O)[nH]c(=O)n2C | -20 | 17 | -6 | 37* | i | i | 30*
COc1ccc(/C=C2\SC(=S)N(CCCC(=O)Nc3ccc(O)cc3)C2=O)cc1 | 78* | -5 | 27 | 69* | i | i | 75*
CC12CC3CC(C)(C1)CC(C(=O)N1CCN(C(=O)C4CCCO4)CC1)(C3)C2 (configuration not stated) | 6 | -1 | -15 | 3 | i | i | x
COc1cc(OC)cc(-c2nc3ccccc3s2)c1 | -286 | -106 | -27 | -72 | i | i | x
CC1CCCN(C(=O)CSc2nnc3n(C4CCCC4)c(=O)c4ccccc4n23)C1 (configuration not stated) | 8 | 7 | -2 | 35* | i | i | -5
COc1ccccc1-c1nc(C#N)c(N2CCN(c3ccccc3)CC2)o1 | 2 | 11 | -3 | 37* | i | i | 19
Cc1cc(NC(=O)Nc2ccc(Cl)c(Cl)c2)no1 | -43 | -6 | x | -6 | i | i | x
Cc1cc(-c2nc3ccccc3s2)ccc1N | x | x | x | x | x | i | x
COc1ccc(C(=O)N2CCCC(c3nc(-c4cccs4)no3)C2)cc1OC (configuration not stated) | 15 | 6 | -7 | 8 | i | x | x
COc1ccc(NC(=O)c2noc3c2CCC3)cc1 | -17 | -96 | -124 | -134 | i | i | x
O=C(c1cnn2c(C(F)(F)F)cc(-c3ccccc3)nc12)N1CCCc2ccccc21 | 26 | -12 | -19 | -18 | i | i | x
FC(F)(F)c1cc(CCN2CCNC[C@H]2Cc2cccc3ccccc23)cc(C(F)(F)F)c1 | -7 | 20 | x | 36* | i | -9.7* | 13
COc1ccccc1NC(=O)c1ccccc1C(=O)Nc1ccccc1OC | -9 | 4 | 13 | 4 | i | i | x
O=C(NCc1ccccc1)C1CCN(S(=O)(=O)N2CCOCC2)CC1 | -18 | -5 | -12 | 41* | i | i | -4
Cn1c(C(=O)NCC2CCCO2)cc2oc3ccccc3c21 (configuration not stated) | -188 | -97 | -123 | -129 | i | i | x
O=C(Cc1ccccc1)Nc1ncccc1Cl | -4 | 1 | x | 2 | i | i | x
O=C1CC(c2ccccc2)Sc2nc3ccccc3n21 (configuration not stated) | -196 | -116 | 0 | -143 | i | i | x
